Assay outcomes from PubChem.
GalR3 antagonist = GalR3 antagonists in HEK293 cells, primary screen, cell-based, fluorescence readout | Galanin receptor type 3 (Homo sapiens), O60755 | HEK293 GalR3-CNG cAMP membrane potential fluorescence; galR3 body fused to GalR1 C-terminus | inhibition, % at 3 µM | hit rate 0.44% among 360,000 | AID 651719, 2012;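 active = inhibition above the screen-wide average plus 3 SD, cut at about 13% in these data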;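 also: forskolin and galanin both at EC90 stimulate the cells; cAMP rise reported by CNG channel membrane potential dye signal; 0% = forskolin plus galanin with DMSO and 100% = forskolin alone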
Target sequence (O60755 1-299 limits assumed): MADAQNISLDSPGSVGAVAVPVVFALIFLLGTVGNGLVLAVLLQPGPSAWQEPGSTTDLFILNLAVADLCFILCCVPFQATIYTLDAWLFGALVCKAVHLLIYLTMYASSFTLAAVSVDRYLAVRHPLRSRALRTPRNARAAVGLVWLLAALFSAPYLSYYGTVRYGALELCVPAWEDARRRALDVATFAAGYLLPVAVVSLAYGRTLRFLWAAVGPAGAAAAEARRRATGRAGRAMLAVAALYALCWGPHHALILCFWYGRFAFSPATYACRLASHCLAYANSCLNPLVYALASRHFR
COUP-TFII inh = NR2F2 transcriptional activity inhibitors, primary screen, cell-based, luciferase reporter, HEK293T, luminescence. COUP transcription factor 2 (Homo sapiens), P24468. HEK293T NGFI-A luciferase reporter. inhibition, % at 8.6 µM. hit rate 0.7% among 370,000;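 active = inhibition above a per-plate cutoff, mean inhibition of test wells between control levels plus 3 SD, cut at about 38% in these data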;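 also: cells cotransfected with COUP-TFII expression vector driving the NGFI-A reporter; 0% = median of COUP-TF2 test wells and 100% = reporter-only cells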
Target sequence (P24468 whole entry, looked up): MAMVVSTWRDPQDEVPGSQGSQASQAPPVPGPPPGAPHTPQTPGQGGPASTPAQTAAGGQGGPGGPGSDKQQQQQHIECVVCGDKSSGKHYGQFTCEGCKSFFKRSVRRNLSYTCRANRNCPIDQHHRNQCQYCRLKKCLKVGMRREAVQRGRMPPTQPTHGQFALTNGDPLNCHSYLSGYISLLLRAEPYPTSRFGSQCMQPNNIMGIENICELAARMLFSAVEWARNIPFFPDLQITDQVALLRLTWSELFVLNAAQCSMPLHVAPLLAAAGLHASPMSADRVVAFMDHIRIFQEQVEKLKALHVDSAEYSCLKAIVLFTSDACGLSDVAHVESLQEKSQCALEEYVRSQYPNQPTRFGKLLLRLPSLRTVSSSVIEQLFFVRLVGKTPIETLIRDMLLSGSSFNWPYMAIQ
Jurkat NFkB inh = inhibitors of induced NF-kB luciferase reporter, primary screen, TCR NF-kB activation inhibitor project, cell-based, luminescence, uHTS; Jurkat, PMA/ionomycin-induced NF-kB luciferase reporter; inhibition, % at 4 µM; hit rate 0.53% among 330,000; in the data active = inhibition above about 50%
Gli-Sufu antag = Gli-Sufu pathway antagonists, primary screen, luciferase luminescence, Sufu-KO-LIGHT cells, uHTS. Sufu-KO-LIGHT fibroblasts, Gli luciferase reporter luminescence. hit rate 0.74% among 340,000. inhibition, % at 5 µM;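 active = inhibition above about 55%, limit read from the data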;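 also: 0% = DMSO-treated cells and 100% = wells with medium but no cells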
697 NFkB inh = inhibitors of PMA/ionomycin-induced NF-kB reporter, 697 cells, primary screen, B-cell NF-kB inhibitor project, cell-based, luminescence, uHTS | 697 B-cell NF-kB luciferase reporter, 16 h | inhibition, % at 4 µM | hit rate 0.33% among 330,000; in the data active = inhibition above about 35%
Gli antag conf = Gli-SUFU pathway antagonists, confirmation, single concentration, luciferase luminescence, Sufu-KO-LIGHT cells; shares compounds with Gli-Sufu antag; Gli luciferase reporter; inhibition, % at 5 µM; hit rate 40% among 2,500;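 active = mean inhibition at 5 µM reaching about 45%, limit read from the data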;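 also: plate controls were DMSO-treated cells for no effect and wells lacking cells for full effect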
Gli cytotox = cytotoxicity in Sufu-KO-LIGHT cells, confirmation, cytotoxicity control for Gli-SUFU antagonist project, cell-based, ATP luminescence, single concentration; cytotoxicity, % at 5 µM; shares compounds with Gli-Sufu antag; hit rate 32% among 2,500;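 active = mean cytotoxicity at 5 µM above about 25%, limit read from the data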;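 also: cells exposed to compound overnight for roughly 16 to 18 hours; plate controls were DMSO wells with cells for no effect and medium without cells for full effect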
Wnt3a counter = Wnt3a reporter signal inhibition, confirmation, counter-screen for Gli-SUFU antagonist project, Wnt-LIGHT cells, luminescence, single concentration; shares compounds with Gli-Sufu antag; Wnt3a-driven luciferase reporter; inhibition, % at 6.25 µM; hit rate 20% among 2,500; AID 651995, 2013;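 active = mean inhibition above about 25%, limit read from the data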
* hit, by the source's call; . = not tested or not shown. Compounds with a hit are over-represented: about 2% of the library has one in this group of screens.

SMILES | GalR3 antagonist | COUP-TFII inh | Jurkat NFkB inh | Gli-Sufu antag | 697 NFkB inh | Gli antag conf | Gli cytotox | Wnt3a counter
Cc1cccc(C)c1NC(=O)CSc1nnnn1C | -5 | -11 | 8 | 57* | 18 | 17 | 7 | -12
COc1ccc(-n2nc(C(=O)NCC(=O)NCCC3=CCCCC3)c3ccccc3c2=O)c(OC)c1 | -9 | 0 | -1 | 56* | -10 | 20 | 8 | -57
O=C(O)CSc1ncnc2sc(-c3ccccc3)cc12 | 0 | 8 | 5 | 44 | -18 | . | . | .
Cc1ccc(S(=O)(=O)NCC(=O)N2CCN(c3ccccn3)CC2)cc1C | . | -8 | . | . | . | . | . | .
COc1ccc(N2CCN(CCCNC(=O)COc3ccc(C)cc3)CC2)cc1 | . | -8 | . | . | . | . | . | .
O=C(NCCc1ccccc1F)c1cc2ccccn2n1 | . | -26 | . | . | . | . | . | .
CCCSc1nnc(NC(=O)c2nc(SC)ncc2Cl)s1 | -5 | -2 | 7 | 56* | -12 | 20 | 19 | -22
COCCCN1C(=O)[C@H](CC(=O)N2CCCC2)[C@]2(C(=O)OC)CCCCC=C12 | . | -10 | . | . | . | . | . | .
Cc1cc(N2CCN(c3nc(-c4ccc([N+](=O)[O-])cc4)cs3)CC2)c2ccccc2n1 | -4 | -2 | 16 | 63* | -1 | 32 | 19 | -5
NC(=S)N/N=C/c1cccc(O)c1O | -2 | 2 | 24 | 82* | -108 | 31 | 4 | -19
CC(C)(O)C#Cc1ccc(C(=O)N2CCN(c3ccccc3)CC2)cc1 | -7 | 9 | 6 | -8 | 9 | . | . | .
C/C(C=NNC(=O)c1cc(-c2ccc(Cl)cc2)n[nH]1)=C\c1ccccc1 | . | -5 | . | . | . | . | . | .
Cc1ccc(S(=O)(=O)n2ccc3c(OCCOCCSCC(NC(=O)OC(C)(C)C)C(=O)O)cccc32)cc1 (stereo not given) | -11 | 28 | -10 | 6 | -7 | . | . | .
C=CCC[C@H](Cc1ccc(F)cc1)C(=O)OC[C@H]1CCCN1C(=O)[C@@H](CC=C)CC(=O)NCCO | -7 | 13 | 0 | 2 | 2 | . | . | .
COc1ccc(S(=O)(=O)N2CCCCCC2)cc1C(=O)N1CCCCC1 | 6 | -11 | -1 | 9 | -1 | . | . | .
Fc1ccc(Cn2nnnc2CN2CCN(C3CCCC3)CC2)cc1 | -1 | 6 | -1 | 93* | 5 | 18 | -11 | 0
CC(C)(C)N1Cc2nnn(Cc3ccccc3)c2-c2cc(N3CCCCC3)ccc2S1(=O)=O | . | 5 | . | . | . | . | . | .
Nn1c(CSc2nc3ccccc3o2)nnc1CSc1nc2ccccc2o1 | -2 | 7 | 8 | 94* | -1 | 23 | -3 | 11
CN1CCN(CCC(=O)Nc2ccc(Br)cc2)CC1 | -7 | 2 | -15 | 84* | -6 | 11 | 16 | -16
Cc1cc(C(=O)NC2CCCN(Cc3ccc(Cl)cc3)C2)n(C)n1 (stereo not given) | -6 | 23 | 21 | 57* | 7 | 19 | 20 | -3
c1nc(NC[C@@H]2CCCO2)c2cc(-c3ccc4c(c3)OCO4)ccc2n1 | . | -3 | . | . | . | . | . | .
CCOC(=O)C1=CN(Cc2ccco2)S(=O)(=O)N(CC)C1c1ccccc1 (stereo not given) | -6 | 11 | . | 53 | -2 | 12 | 3 | -10
C[C@H]1[C@@H](NC(=O)c2ccc(C(F)(F)F)cc2)CC[C@@]23CCCN2C(=O)CCC[C@@H]13 | . | 4 | . | . | . | . | . | .
COC(=O)c1ccc2c(C3(c4c[nH]c5ccccc45)CCN(C(=O)OC(C)(C)C)CC3)c[nH]c2c1 | . | -10 | . | . | . | . | . | .
CC(=O)c1ccc(S(=O)(=O)Nc2ccc(-c3ccc4nnc(C)n4n3)cc2)cc1 | -3 | -23 | -13 | -12 | 12 | . | . | .
SMILES | GalR3 antagonist | COUP-TFII inh | Jurkat NFkB inh | Gli-Sufu antag | 697 NFkB inh | Gli antag conf | Gli cytotox | Wnt3a counter
CC12CCCCN1CCCc1c2[nH]c2ccccc12 (stereo not given) | -3 | -63 | -11 | 58* | 10 | 33 | 50* | -11
COc1cc(/C=N/n2c(-c3cc(-c4ccccc4)n[nH]3)n[nH]c2=S)ccc1OCc1ccccc1 | . | -62 | . | . | . | . | . | .
C=C1C(=O)OC2C=C(CO)C3OC3C3OC3(C)CC(OC(=O)/C(=C/C)COC(C)=O)C12 (stereo not given) | 0 | 14 | . | 68* | . | 61* | 19 | 57*
COc1ccc2[nH]c(C)c(CCNC(=S)Nc3ccccc3C)c2c1 | -2 | 3 | -15 | 69* | -3 | 15 | 9 | -12
CCCCCCN1CCS(=O)(=O)N(Cc2ccc(F)cc2)C(C(=O)OC)C1 (stereo not given) | . | 3 | . | . | . | . | . | .
CCOC(=O)C1=NN(C(=O)Nc2cccc(C(F)(F)F)c2)C2C(=O)N(c3cccc(C(F)(F)F)c3)C(=O)C12 (stereo not given) | -4 | 2 | -16 | 70* | 18 | 25 | -9 | 7
CCC(=O)c1ccccc1OCCCN1CCC(Cc2ccccc2)CC1 | -5 | 21 | 10 | 52 | -38 | 21 | 33* | -37
CCCCCCCCN1C(=O)[C@@H](CC(=O)N2CCN(C(=O)c3ccco3)CC2)C[C@@]2(C(=O)OC)C1=C[C@H](COCc1ccccc1)O[C@@H]2C | . | 2 | . | . | . | . | . | .
Cc1cccc(NC(=O)c2cnn(-c3ccc(F)cc3)c2C2CCNCC2)c1C | -7 | -10 | -2 | 55 | 4 | 18 | -1 | 11
CCCCN(C)C(=O)CN1C(=O)C2CCCCN2C(=O)c2ccccc21 (stereo not given) | . | 6 | . | . | . | . | . | .
COc1ccc(-c2noc(-c3ccc(Cl)cc3)n2)cc1 | . | . | -139 | -112 | -143 | . | . | .
COc1cccc(OCC(C)CN2CCC(C(O)(c3ccccc3)c3ccccc3)CC2)c1 (stereo not given) | . | 9 | . | . | . | . | . | .
CN(C)c1ccncc1C(=O)Nc1ccc(F)cc1F | 2 | -19 | 4 | 59* | -11 | 19 | -3 | 4
COC(=O)c1ccc(NC(=O)CNC(=O)C2CCCCC2)cc1 | 0 | 5 | -19 | 94* | -6 | 5 | -4 | -11
CCCCn1c(SCc2c(C)noc2C)nc2cc(S(N)(=O)=O)ccc21 | 1 | -66 | -24 | 51 | 27 | 62* | 1 | -13
Cc1c(OCC(=O)C(C)(C)C)ccc2c3c(c(=O)oc12)CCCC3 | -8 | -19 | -12 | 62* | -20 | 27 | 7 | -50
